# Data: PubChem BioAssay
# Calls of active or inactive are those of the source. Unless noted, how the calls were made is not given here.
# Assays:
# [1] = resazurin metabolic signal in HepG2 cells – cell-based, resazurin fluorescence, 24 h, PK04 Diversity Set, profiling panel (AID 1172); settings: HepG2 viability, higher = more signal
# [2] = budding yeast growth changes without added modifier – OD600, strain BY4716, 24 h, basal condition, primary screen (AID 1173); settings: S. cerevisiae BY4716 growth, OD600, 24 h; higher = more signal, called active from +8 up or from −8 down
# [3] = viability profiling in MM1S myeloma cells – cell-based, resazurin fluorescence, basal, 24 h, PK04 Diversity Set, profiling panel (AID 1174); settings: higher = more signal, called active from +8 up or from −8 down;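 further: MM1S multiple myeloma cell line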
# [4] = target: Dihydroorotate dehydrogenase (quinone), mitochondrial (Plasmodium falciparum (isolate 3D7)) (UniProt Q08210); assay: inhibition of P. falciparum DHODH – biochemical, C-terminal His tag, absorbance 600 nm, primary screen (AID 1175); settings: PfDHODH enzyme, DCIP absorbance 600 nm; higher = more signal, called active from +8 up or from −8 down;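 further: recombinant parasite enzyme with a five histidine tag at its C terminus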
# [5] = inhibition of PAO1 biofilm formation – strain PAO1, LB-PBS medium, absorbance 600 nm, primary screen (AID 1176); settings: P. aeruginosa PAO1 growth/biofilm, A600, 12 h; higher = more signal
# [6] = growth modulation of vineyard yeast isolate – strain RM11-1a, OD600, basal, 24 h, primary screen (AID 1177);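 further: cultures grown under basal conditions with no added stressor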; settings: S. cerevisiae RM11-1a growth, OD600, 24 h; higher = more signal, called active from +8 up or from −8 down
# [7] = growth of efflux-deficient E. coli DRC39 – strain DRC39, OD650, 24 h, E. coli filamentation inducers, primary screen (AID 1178);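 further: growth measured as culture turbidity by optical density at 650 nm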; settings: E. coli DRC39 acrAB, higher = more signal, called active from +8 up or from −8 down
# [8] = growth of efflux-deficient E. coli DRC39 – strain DRC39, OD650, 48 h, E. coli filamentation inducers, primary screen (AID 1179);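 further: screen aims at cell division blockers that make cells filament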; settings: E. coli DRC39 delta-acrAB growth, higher = more signal, called active from +8 up or from −8 down
# [9] = viability profiling in RPMI8226 myeloma cells – cell-based, resazurin fluorescence, basal, 24 h, PK04 Diversity Set, profiling panel (AID 1180); settings: higher = more signal;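 further: RPMI8826 multiple myeloma cell line at 5000 cells per well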
# [10] = target: E3 ubiquitin-protein ligase XIAP (Homo sapiens) (UniProt P98170); assay: small molecules binding XIAP protein – biophysical, small-molecule microarray, fluorescence 635 nm, primary screen (AID 1181); settings: higher = more signal;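 further: score merges 667 nm emission and signal to noise over triplicate slides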
# [11] = test system: XIP peptide (Xip251-270) binding; assay: XIP fragment 251-270 binding compounds – biochemical, small-molecule microarray, fluorescence 635/667 nm, 0.1 µg/mL protein, primary screen (AID 1182); settings: fluorescent protein binding, 635 nm, higher = more signal, called active from +8 up or from −8 down
# XIP peptide (Xip251-270) = assay: compounds binding XIP fragment 251-270 – biochemical, small-molecule microarray, fluorescence 635/667 nm, 0.5 µg/mL protein, primary screen (AID 1183); settings: fluorescence 635 nm, higher = more signal
# [12] = blood-stage malaria parasite viability loss – strain 3D7, DAPI fluorescence, 100 nL, primary screen (AID 1184);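 further: parasites grown inside human red blood cells in medium with human serum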; settings: P. falciparum 3D7 growth, 3 d, higher = more signal
# [13] = target: Homeobox protein Hox-A13 (Mus musculus) (UniProt Q62424); assay: disruptors of Hoxa13 oligonucleotide interaction – biochemical, fluorescence polarization, labeled oligonucleotide, primary screen (AID 1185); settings: Hoxa13:DNA binding, 15 min, higher = more signal, called active from +8 up or from −8 down
# [14] = blockers of DNA damage checkpoint Chk1 activation – imaging, HeLa, hydroxyurea, phospho-Chk1 antibody, percent positive cells, primary screen (AID 1186); settings: hydroxyurea-induced phospho-Chk1 immunofluorescence imaging, higher = more signal
# [15] = blockers of DNA damage checkpoint Chk1 activation – imaging, HeLa, hydroxyurea, phospho-Chk1 nuclear intensity, primary screen (AID 1187); settings: hydroxyurea-induced phospho-Chk1 immunofluorescence imaging, higher = more signal
# Sequence of Homeobox protein Hox-A13 (Mus musculus) (Q62424 whole entry, looked up): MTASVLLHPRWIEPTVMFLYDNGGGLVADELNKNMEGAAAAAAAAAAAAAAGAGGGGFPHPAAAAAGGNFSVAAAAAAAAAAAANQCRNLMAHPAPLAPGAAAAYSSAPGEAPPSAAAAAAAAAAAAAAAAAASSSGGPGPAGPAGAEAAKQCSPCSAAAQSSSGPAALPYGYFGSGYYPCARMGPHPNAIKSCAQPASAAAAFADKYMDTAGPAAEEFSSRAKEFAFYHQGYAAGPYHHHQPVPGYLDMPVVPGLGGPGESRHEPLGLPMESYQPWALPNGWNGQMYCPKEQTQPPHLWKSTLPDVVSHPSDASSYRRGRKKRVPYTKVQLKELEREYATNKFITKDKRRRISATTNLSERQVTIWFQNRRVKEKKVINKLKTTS
# Sequence of Dihydroorotate dehydrogenase (quinone), mitochondrial (Plasmodium falciparum (isolate 3D7)) (Q08210 whole entry, looked up): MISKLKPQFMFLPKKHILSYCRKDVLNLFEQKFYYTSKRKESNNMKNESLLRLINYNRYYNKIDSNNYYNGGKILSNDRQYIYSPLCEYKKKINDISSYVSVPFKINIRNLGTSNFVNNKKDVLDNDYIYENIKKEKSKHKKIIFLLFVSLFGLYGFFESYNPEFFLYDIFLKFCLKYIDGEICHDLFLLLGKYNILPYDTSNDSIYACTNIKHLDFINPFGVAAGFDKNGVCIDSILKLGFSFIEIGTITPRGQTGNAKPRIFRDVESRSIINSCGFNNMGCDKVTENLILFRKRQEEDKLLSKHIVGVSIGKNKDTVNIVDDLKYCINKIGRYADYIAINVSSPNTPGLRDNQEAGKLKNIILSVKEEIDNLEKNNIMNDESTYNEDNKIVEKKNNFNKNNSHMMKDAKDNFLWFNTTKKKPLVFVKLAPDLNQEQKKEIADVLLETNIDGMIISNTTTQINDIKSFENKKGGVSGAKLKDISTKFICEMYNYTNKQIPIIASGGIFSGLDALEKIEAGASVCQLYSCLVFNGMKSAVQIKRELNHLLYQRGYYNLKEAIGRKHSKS
# Sequence of E3 ubiquitin-protein ligase XIAP (Homo sapiens) (P98170 whole entry, looked up, the tested form may be a part): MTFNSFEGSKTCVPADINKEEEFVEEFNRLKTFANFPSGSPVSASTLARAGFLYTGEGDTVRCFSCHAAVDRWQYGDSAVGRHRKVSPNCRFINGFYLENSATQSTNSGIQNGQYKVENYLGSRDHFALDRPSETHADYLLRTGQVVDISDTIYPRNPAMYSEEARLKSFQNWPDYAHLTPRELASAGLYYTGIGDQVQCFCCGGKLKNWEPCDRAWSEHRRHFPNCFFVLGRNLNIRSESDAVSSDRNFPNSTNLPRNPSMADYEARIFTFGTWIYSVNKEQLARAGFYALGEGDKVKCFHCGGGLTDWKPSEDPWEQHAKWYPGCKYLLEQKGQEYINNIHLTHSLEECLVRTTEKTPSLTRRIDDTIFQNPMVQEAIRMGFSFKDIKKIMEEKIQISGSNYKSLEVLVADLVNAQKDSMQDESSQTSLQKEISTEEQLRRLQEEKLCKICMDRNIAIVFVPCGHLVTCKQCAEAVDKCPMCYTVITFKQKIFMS
structure (smiles),measurement,setting,value
C[N+](C)(C)CCCC[C@@H]1NC(=O)[C@@H]2C[C@H](C(=O)NCCCCCN)[C@H](c3cccc(OCCO)c3)N2C1=O,z-score,[1],-0.85
same,z-score,[2],-0.749 (inactive)
same,z-score,[3],-1.23 (inactive)
same,composite z-score,[4],-0.76 (inactive)
same,z-score,[5],0.131 (inactive)
same,z-score,[6],0.527 (inactive)
same,z-score,[7],0.0148 (inactive)
same,z-score,[8],0.597 (inactive)
same,z-score,[9],0.0758
same,composite z-score,[10],0.191
same,composite z-score,[11],-0.442 (inactive)
same,composite z-score,XIP peptide (Xip251-270),0.572
same,z-score,[12],0.137
same,z-score,[13],-3.6 (inactive)
same,z-score,[14],-0.86 (inactive)
same,z-score,[15],-0.231 (inactive)
C=C(COC)/C(=C/C[C@H](OC(=O)c1ccncc1)c1ccc(OCCO)cc1)c1cnc2ccccc2c1,z-score,[1],0.444
same,z-score,[2],-0.309 (inactive)
same,z-score,[3],-0.389 (inactive)
same,composite z-score,[4],-3.5 (inactive)
same,z-score,[5],0.424 (inactive)
same,z-score,[6],-0.401 (inactive)
same,z-score,[7],-0.802 (inactive)
same,z-score,[8],-0.679 (inactive)
same,z-score,[9],-0.342
same,composite z-score,[10],-0.174
same,composite z-score,[11],0.908 (inactive)
same,composite z-score,XIP peptide (Xip251-270),0.791
same,z-score,[12],-2.77
same,z-score,[13],-4.16 (inactive)
same,z-score,[14],0.157 (inactive)
same,z-score,[15],0.313 (inactive)
[N-]=[N+]=NCc1ccccc1[C@@H]1OC(c2ccc(OCCCO)cc2)=N[C@]1(Cc1ccccc1N=[N+]=[N-])C(=O)N1CCOCC1,z-score,[1],-0.54
same,z-score,[2],-0.532 (inactive)
same,z-score,[3],-1.21 (inactive)
same,composite z-score,[4],-0.52 (inactive)
same,z-score,[5],0.727 (inactive)
same,z-score,[6],0.602 (inactive)
same,z-score,[7],-0.38 (inactive)
same,z-score,[8],-0.265 (inactive)
same,z-score,[9],-1.64
same,composite z-score,[10],0.358
same,composite z-score,[11],0.129 (inactive)
same,composite z-score,XIP peptide (Xip251-270),0.706
same,z-score,[12],-2.03
same,z-score,[13],-2.15 (inactive)
same,z-score,[14],0.0823 (inactive)
same,z-score,[15],0.515 (inactive)
CN1C(=O)C2C=CC(C(O)C3CCCCC3)N(Nc3ccc([N+](=O)[O-])cc3[N+](=O)[O-])C2C1=O (stereo not given),z-score,[1],-0.248
same,z-score,[2],0.819 (inactive)
same,z-score,[3],-0.778 (inactive)
same,composite z-score,[4],-0.877 (inactive)
same,z-score,[5],-0.159 (inactive)
same,z-score,[6],-0.0006 (inactive)
same,z-score,[7],-0.719 (inactive)
same,z-score,[8],-0.556 (inactive)
same,z-score,[9],-0.373
same,composite z-score,[10],0.618
same,composite z-score,[11],0.514 (inactive)
same,composite z-score,XIP peptide (Xip251-270),0.487
same,z-score,[12],0.501
same,z-score,[13],-2.4 (inactive)
same,z-score,[14],0.168 (inactive)
same,z-score,[15],0.377 (inactive)
COCCOC(=O)N1C(=O)[C@@]2(c3ccccc31)[C@H](c1ccccc1OCCO)N1[C@H](c3ccccc3)[C@H](c3ccccc3)OC(=O)[C@H]1[C@@H]2C(=O)Nc1nc2ccccc2s1,z-score,[1],0.487
same,z-score,[2],1.33 (inactive)
same,z-score,[3],-0.442 (inactive)
same,composite z-score,[4],0.662 (inactive)
same,z-score,[5],2.76 (inactive)
same,z-score,[6],2.22 (inactive)
same,z-score,[7],0.931 (inactive)
same,z-score,[8],1.74 (inactive)
same,z-score,[9],0.0081
same,composite z-score,[10],0.0623
same,composite z-score,[11],0.219 (inactive)
same,composite z-score,XIP peptide (Xip251-270),0.823
same,z-score,[12],-0.697
same,z-score,[13],0.922 (inactive)
same,z-score,[14],0.002 (inactive)
same,z-score,[15],0.122 (inactive)
CN1C(=O)C2C=CC(C(O)c3cc(C(F)(F)F)cc(C(F)(F)F)c3)N(N3CCCCC3)C2C1=O (stereo not given),z-score,[1],-0.55
same,z-score,[2],1.36 (inactive)
same,z-score,[3],-0.136 (inactive)
same,composite z-score,[4],0.929 (inactive)
same,z-score,[5],0.049 (inactive)
same,z-score,[6],2.29 (inactive)
same,z-score,[7],-0.289 (inactive)
same,z-score,[8],-0.795 (inactive)
same,z-score,[9],0.493
same,composite z-score,[10],-0.295
same,composite z-score,[11],0.11 (inactive)
same,composite z-score,XIP peptide (Xip251-270),0.289
same,z-score,[12],-0.0782
same,z-score,[13],-4.54 (inactive)
same,z-score,[14],-1.22 (inactive)
same,z-score,[15],-1.63 (inactive)
CC[C@@H]1C=C(C(=O)O)[C@H](c2ccco2)N1S(=O)(=O)c1ccc(C)cc1,z-score,[1],-0.456
same,z-score,[2],0.538 (inactive)
same,z-score,[3],-0.283 (inactive)
same,composite z-score,[4],0.267 (inactive)
same,z-score,[5],0.449 (inactive)
same,z-score,[6],-0.0109 (inactive)
same,z-score,[7],-0.721 (inactive)
same,z-score,[8],0.34 (inactive)
same,z-score,[9],-0.88
same,composite z-score,[10],0.124
same,composite z-score,[11],3.88 (inactive)
same,composite z-score,XIP peptide (Xip251-270),-0.265
same,z-score,[12],-0.761
same,z-score,[13],-4.78 (inactive)
same,z-score,[14],0.186 (inactive)
same,z-score,[15],0.162 (inactive)
CCOC(=O)[C@H]1C/C=C/C[C@H](C(=O)OCC)C(=O)O[C@H]2[C@@H](OC)O[C@H](CO)[C@@H](OC(=O)Nc3cccc(F)c3)[C@@H]2OC1=O,z-score,[1],-5.49
same,z-score,[2],-0.218 (inactive)
same,z-score,[3],-9.05 (active)
same,composite z-score,[4],-0.0103 (inactive)
same,z-score,[5],1.74 (inactive)
same,z-score,[6],1.84 (inactive)
same,z-score,[7],0.675 (inactive)
same,z-score,[8],1.23 (inactive)
same,z-score,[9],-7.34
same,composite z-score,[10],0.125
same,composite z-score,[11],1.17 (inactive)
same,composite z-score,XIP peptide (Xip251-270),0.526
same,z-score,[12],-1.73
same,z-score,[13],-2.16 (inactive)
same,z-score,[14],-0.197 (inactive)
same,z-score,[15],-0.145 (inactive)
COC(=O)[C@@]1(Cc2ccc(OC)cc2)[C@H]2c3cc(C(=O)N4CCCC4)n(Cc4ccccc4)c3C[C@H]2CN1C(=O)c1ccccc1,z-score,[1],-2.62
same,z-score,[2],1.04 (inactive)
same,z-score,[3],-0.912 (inactive)
same,composite z-score,[4],-0.264 (inactive)
same,z-score,[5],0.219 (inactive)
same,z-score,[6],0.479 (inactive)
same,z-score,[7],-0.559 (inactive)
same,z-score,[8],0.0434 (inactive)
same,z-score,[9],-3.16
same,composite z-score,[10],-0.065
same,composite z-score,[11],0.738 (inactive)
same,composite z-score,XIP peptide (Xip251-270),0.0127
same,z-score,[12],-1.5
same,z-score,[13],-3.78 (inactive)
same,z-score,[14],0.212 (inactive)
same,z-score,[15],0.07 (inactive)
O=C1O[C@H](c2ccccc2)[C@H](c2ccccc2)N2[C@H]1[C@@H](C(=O)O)[C@]1(C(=O)Nc3ccc(C#CCCO)cc31)[C@H]2c1ccc(O)cc1,z-score,[1],1.11
same,z-score,[2],-0.326 (inactive)
same,z-score,[3],1.5 (inactive)
same,composite z-score,[4],0.158 (inactive)
same,z-score,[5],0.0568 (inactive)
same,z-score,[6],0.0737 (inactive)
same,z-score,[7],0.994 (inactive)
same,z-score,[8],1.69 (inactive)
same,z-score,[9],1.14
same,composite z-score,[10],-0.127
same,composite z-score,[11],0.207 (inactive)
same,composite z-score,XIP peptide (Xip251-270),0.901
same,z-score,[12],-0.136
same,z-score,[13],-5.42 (inactive)
same,z-score,[14],0.11 (inactive)
same,z-score,[15],-0.002 (inactive)
